Several values for one entry are separate records, joined by “and”; a condition that tells them apart may be missing. Equal entries are not always repeated. Results filed as inconclusive are left out. Activity calls are given as the source filed them. Calls follow the shape of the dose curve; as a rule, active = well fitted activation curve with a large enough effect; inconclusive = small, poorly fitted or top-dose-only effect; inactive = no such curve, though single readings can be large or run the other way. Where a SMILES comes first, the peptide text is derived from it. The star is where a group is joined. Cbz = O=C(OCc1ccccc1)*

The target of the assay is Cellular tumor antigen p53 (Homo sapiens) (UniProt P04637). Put plainly: Primary qHTS for small molecule compounds that upregulate eGFP-tagged delta133p53alpha (in N-terminal) cells. (AID 2060322).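 Also: cells pre-induced with doxycycline then dosed without doxycycline; series mostly up to about 56 µM; 0% = DMSO vehicle and 100% = reference activator; nearly all actives have a fitted effect of over 75% in size.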 The following applies: NCI-H358 eGFP-delta133p53alpha fluorescence, 24 h; activation: hits give high values. The method, boiled down: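 NCI-H358 cells pre-induced 24 h with 10 ng/ml doxycycline for eGFP-delta133p53alpha, plated dox-free and exposed 24 h at 37C to titrated compounds. Fixed, Hoechst-stained; gated GFP peak intensity by laser scanning cytometry, normalized to DMSO (0%) and 57.5 uM 5-azacytidine (100%).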
Chain of Cellular tumor antigen p53 (Homo sapiens) (P04637 whole entry, looked up): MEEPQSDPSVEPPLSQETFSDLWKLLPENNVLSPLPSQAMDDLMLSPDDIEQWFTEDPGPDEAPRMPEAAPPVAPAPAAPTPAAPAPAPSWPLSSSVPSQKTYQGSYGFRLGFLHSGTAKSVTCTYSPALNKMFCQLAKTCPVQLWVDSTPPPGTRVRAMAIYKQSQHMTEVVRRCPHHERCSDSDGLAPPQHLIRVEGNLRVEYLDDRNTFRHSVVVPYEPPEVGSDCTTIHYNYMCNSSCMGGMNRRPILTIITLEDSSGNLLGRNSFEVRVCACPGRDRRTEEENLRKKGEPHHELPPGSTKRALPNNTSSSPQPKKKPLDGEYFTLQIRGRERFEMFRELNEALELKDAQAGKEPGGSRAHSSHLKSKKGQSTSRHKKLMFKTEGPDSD
In the case of `NC1C=CC=C(C(=O)O)C1` (stereo not given), the activation was -22% (inactive).
`Fc1ccc(CN(C2=NCCN2)c2c(Cl)cccc2Cl)cc1`: the activation was -28.1% (inactive).
With `CNCC[C@H](Oc1ccc(C(F)(F)F)cc1)c1ccccc1`, the activation is -46.5% (inactive).
The value for `Cc1cccc(C)c1OCC(C)N` (stereo not given) was 8.37% (inactive) and -22.7% (inactive).
For the molecule `CC1CCN(CC[C@H]2CCCN2S(=O)(=O)c2cccc(O)c2)CC1`, the activation was -4.01% (inactive).
Under `NC(=O)C(=O)O` stands -8.72% (inactive); under `O=c1[nH]c2cc([N+](=O)[O-])c([N+](=O)[O-])cc2[nH]c1=O`, 41.5% (inactive); under `Nn1nnc2ccccc21`, 15.1% (inactive).
Take `CCCCCCCCCCCCCCSCC(=O)O`: the activation was -11% (inactive).
Consider `Cc1nc(N=Nc2ccc(C(=O)O)cc2)c(COP(=O)(O)O)c(C=O)c1O`, for which the activation was -2.63% (inactive).
With `CN1CCc2cc(Cl)c(O)cc2[C@@H](c2ccccc2)C1`, the activation is -19.2% (inactive).
For `C[C@@H](CN1CCC(Cc2ccccc2)CC1)[C@@H](O)c1ccc(O)cc1`, the activation was -9.23% (inactive).
Under `CN/C(=C\[N+](=O)[O-])NCCSCc1ccc(CN(C)C)o1` stands 7.34% (inactive) and -15.3% (inactive); under `Nc1ncnc2c1nc(Sc1ccc(Cl)cc1)n2[C@H]1OC2COP(=O)(O)O[C@@H]2C1O` (stereo not given in full), 27.8% (inactive); under `CN1CCCC1CCOC(C)(c1ccccc1)c1ccc(Cl)cc1` (stereo not given), -26.8% (inactive).
Under `CN(C)C(N)=NCCC[C@H](N)C(=O)O` stands -10.9% (inactive).
As for `O=C(O)c1cc2cc(Cc3cccnc3)ccc2o1`, the activation was 19.6% (inactive).
Turning to `COc1ccc2c(c1)c(CC(=O)O)c(C)n2C(=O)c1ccccc1`, the activation is -16.8% (inactive).
As to `Fc1cccc(/C=N/N=C/c2cccc(F)c2)c1`, the activation was -12.5% (inactive).
In the case of `NC/C=C/C(=O)O`, the activation is 18.6% (inactive) and -17.5% (inactive).
With `O=c1[nH]c2cc(C(F)(F)F)ccc2n1-c1cc(C(F)(F)F)ccc1O`, the activation is -56.6% (inactive).
For `CC(C)(C)[C@]1(O)CCN2C[C@H]3c4ccccc4CCc4cccc(c43)[C@@H]2C1`, the activation is -52.3% (inactive) and -59.2% (inactive).
For `CNc1ncnc2c1ncn2[C@@H]1O[C@H](CO)[C@@H](O)[C@H]1O`, the activation is 5.48% (inactive).
`O[Si](CCCN1CCCCC1)(c1ccc(F)cc1)C1CCCCC1` (stereo not given): the activation is -77.2% (inactive).
Under `CC(CCc1ccc(O)cc1)NCCc1ccc(O)c(O)c1` (stereo not given) stands 23.7% (inactive) and -15.1% (inactive) and -3.75% (inactive); under `Nc1ccc(N2C(=O)c3ccccc3C2=O)c(Cl)c1`, -1.82% (inactive).
In the case of `CC(C)[C@H](NC(=O)OCc1ccccc1)C(=O)N[C@H](C=O)Cc1ccccc1` (Cbz-Val-Phe-aldehyde), the activation is -5.34% (inactive).
The value for `CCN(CC)CC(=O)Nc1c(C)cccc1C` was -3.35% (inactive) and -7.58% (inactive).
Under `CSC(=N)N` stands 3.81% (inactive); under `CC(C)C(=O)c1c(C(C)C)nn2ccccc12`, -13.4% (inactive) and -31.4% (inactive).
In the case of `CC1=C(C(=O)O)N2C(=O)[C@@H](NC(=O)C(N)c3ccccc3)[C@H]2SC1` (stereo not given in full), the activation is 15.6% (inactive) and -22.6% (inactive).
In the case of `Cc1cc(NC2CCCCC2)nc(-n2nc(C)cc2C)n1`, the activation is -20.8% (inactive).
The value for `CC[C@@H](C)[C@H]1O[C@]2(CC[C@H]1C)C[C@@H]1C[C@@H](CC=C(C)[C@@H](O[C@H]3C[C@H](OC)[C@@H](O[C@H]4C[C@H](OC)[C@@H](O)[C@H](C)O4)[C@H](C)O3)[C@@H](C)C=CC=C3CO[C@@H]4[C@H](O)C(C)=C[C@@H](C(=O)O1)[C@]34O)O2` was -12.1% (inactive); that for `CC(=O)Nc1nnc(S(N)(=O)=O)s1` was 21.8% (inactive) and -10.7% (inactive).
Consider `CC(=O)N[C@@H](Cc1c[nH]c2ccccc12)C(=O)OCc1cc(C(F)(F)F)cc(C(F)(F)F)c1`, for which the activation was -29.2% (inactive).
For `CCCCC[C@H](CC(=O)NO)C(=O)N[C@H](C(=O)N1CCC[C@H]1CO)C(C)C`, the activation was -6.85% (inactive).
Regarding `CC1(C)CCC(NC(=O)[C@@H](N)CCC(=O)O)CC1`, the activation was -8.15% (inactive).
As to `Cn1cc(C(=O)OCC2CCN(CCNS(C)(=O)=O)CC2)c2ccccc21`, the activation is -16.5% (inactive).
On to `Nc1c2c(nc3ccccc13)CCCC2O` (stereo not given), for which the activation is 7.34% (inactive) and -16.8% (inactive).
Regarding `Cn1cnc2c(NCc3ccccc3)nc(NCCO)nc21`, the activation was -37% (inactive).

The values above are taken from PubChem BioAssay (NCATS).
